Measured values as given in the supplement of paper PMC13380429.

System: Vero E6 infected with SARS-CoV-2
Assay: inhibition of SARS-CoV-2 cytopathic effect; higher = more antiviral protection, active = above 15
Conditions: 48 h

Measured: inhibition of SARS-CoV-2 cytopathic effect

CCN(CCCOc1ccc2c(Nc3cc(CC(=O)Nc4cccc(F)c4)[nH]n3)ncnc2c1)CCOP(=O)(O)O [barasertib]
inactive: 1 nM -0.38% | 8.33 nM 0.9% | 100 nM -1.02% | 833.33 nM -2.03% | 10000 nM -4.38%

CO[C@@H](C(=O)N1Cc2[nH]nc(NC(=O)c3ccc(N4CCN(C)CC4)cc3)c2C1)c1ccccc1 [danusertib]
inactive: 1 nM 2.82% | 8.33 nM 2.41% | 100 nM -1.12% | 833.33 nM -0.08% | 10000 nM -3.74%

O=P(O)(O)C(Cl)(Cl)P(=O)(O)O [clodronic-acid]
inactive: 1 nM 0.55% | 8.33 nM 0.27% | 100 nM 0.5% | 833.33 nM 2.21% | 10000 nM -1.06%

O=c1n(CCCN2CCN(c3cccc(Cl)c3)CC2)nc2ccccn12 [trazodone]
inactive: 1 nM 0.53% | 8.33 nM 4.07% | 100 nM 0.98% | 833.33 nM -1.12% | 10000 nM -0.82%

CO/N=C(\C(=O)N[C@@H]1C(=O)N2C(C(=O)O)=C(CSC(=O)c3ccco3)CS[C@H]12)c1csc(N)n1
inactive: 1 nM -0.19% | 8.33 nM -0.66% | 100 nM -1.18% | 833.33 nM -0.09% | 10000 nM -0.18%

O=C1CC[C@@H](C(=O)N2CSC[C@H]2C(=O)O)N1 [pidotimod]
inactive: 1 nM -1.03% | 8.33 nM 0.49% | 100 nM -1.22% | 833.33 nM 2.73% | 10000 nM -0.3%

CCc1cc(C(N)=S)ccn1 [ethionamide]
inactive: 1 nM -1.54% | 8.33 nM 0.54% | 100 nM -0.38% | 833.33 nM -1.73% | 10000 nM 2.79%
